These results are taken from PubChem BioAssay (EPA / NIEHS).

Assay [1] addresses Nuclear respiratory factor 1 (Homo sapiens) (UniProt Q16656). The assay can be described thus: ATG_NRF1_CIS: Attagene CIS-FACTORIAL HepG2 Assay for human Nuclear Respiratory Factor 1 (NRF1) Orphan Gene (AID 2282987). To be noted: HepG2 NRF1 cis-element reporter, Attagene multiplex; actives raise or lower the signal. The essentials: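 Endogenous NRF1-driven reporter transcription in transfected HepG2 cells after 24 h treatment. Readout: RT-PCR products, 6-FAM labelled and resolved by capillary electrophoresis; changes fitted both directions relative to DMSO.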

Assay [2] is described as follows: ATG_NFI_CIS: Attagene CIS-FACTORIAL HepG2 Assay for human Nuclear Factor I (NFI) (AID 2282989). The note with it: HepG2 cis-regulatory reporter, NFI response element transcription; actives raise or lower the signal. The essentials: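 Transient MRTU transfection of HepG2 → 24 h chemical dosing → total RNA, oligo(dT) RT → PCR, 6-FAM primer extension, HpaI cut → capillary electrophoresis. Endpoint fitted bidirectionally relative to DMSO.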

The target in assay [3] is Myc proto-oncogene protein (Homo sapiens) (UniProt P01106). The assay can be described thus: ATG_Myc_CIS: Attagene CIS-FACTORIAL HepG2 Assay for human Myelocytomatosis (Myc) Proto-Oncogene Transcription Factor (AID 2282990). The note with it: HepG2, Attagene cis-reporter transcription factor activity; actives raise or lower the signal. The essentials: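 Transiently transfected HepG2 cells bearing cis-promoter reporter units for endogenous transcription factors; 24 h exposure. Reporter mRNA measured by RT-PCR, 6-FAM primer extension, HpaI cut and capillary electrophoresis; bidirectional fit relative to DMSO.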
Sequence of Myc proto-oncogene protein (Homo sapiens) (P01106 whole entry, looked up): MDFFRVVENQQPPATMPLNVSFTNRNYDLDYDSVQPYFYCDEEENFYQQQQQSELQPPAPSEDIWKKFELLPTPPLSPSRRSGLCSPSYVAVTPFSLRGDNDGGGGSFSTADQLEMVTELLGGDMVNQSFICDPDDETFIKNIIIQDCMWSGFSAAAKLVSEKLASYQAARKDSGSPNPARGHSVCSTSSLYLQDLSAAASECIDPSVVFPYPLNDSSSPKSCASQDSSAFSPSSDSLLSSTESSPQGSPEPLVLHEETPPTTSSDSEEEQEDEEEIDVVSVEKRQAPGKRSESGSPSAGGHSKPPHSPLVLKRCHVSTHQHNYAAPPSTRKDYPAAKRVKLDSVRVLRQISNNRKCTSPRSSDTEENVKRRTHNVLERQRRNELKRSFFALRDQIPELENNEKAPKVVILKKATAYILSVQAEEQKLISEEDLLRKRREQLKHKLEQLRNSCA

The nature of assay [4]: ATG_NRF2_ARE_CIS: Attagene CIS-FACTORIAL HepG2 Assay for human Nuclear Factor Erythroid 2 Related Factor 2 (NFR2) response to Antioxidant Response Elements (ARE) (AID 2282992). The note with it: HepG2 Attagene ARE/NRF2 reporter, transcription factor activity; actives raise or lower the signal. The procedure, abridged:
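Endogenous transcription factor activity in human liver HepG2 cells is tracked via a cis-element-driven reporter within a multiplexed set. mRNA induction is read by RT-PCR and capillary electrophoresis after 24 h, with DMSO as baseline.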

Assay [5] can be described thus: ATG_Oct_MLP_CIS: Attagene CIS-FACTORIAL HepG2 Assay for human Octamer-Binding Transcription Factor (Oct) (AID 2282993). To be noted: HepG2 Attagene cis-factorial Oct reporter, mRNA; actives raise or lower the signal. The essentials:
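Transient MRTU transfection of HepG2 → 24 h compound treatment → RNA isolation, reverse transcription, PCR → 6-FAM primer extension, HpaI digest → capillary electrophoresis. Activity fitted both directions against DMSO.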

The target in assay [6] is Cellular tumor antigen p53 (Homo sapiens) (UniProt P04637). The assay can be described thus: ATG_p53_CIS: Attagene CIS-FACTORIAL HepG2 Assay for human p53 Transcription Factor (AID 2282994). To be noted: HepG2 p53 cis-element reporter, Attagene mRNA; actives raise or lower the signal. The procedure, abridged:
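Steps: transfect HepG2 with multiplexed cis reporter constructs; dose chemicals 24 h; extract RNA, reverse-transcribe, PCR-amplify reporter sequences; FAM-label, HpaI-digest, resolve fragments by CE. Activity fitted both directions relative to DMSO.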

A short description of assay [7]: ATG_NF_kB_CIS: Attagene CIS-FACTORIAL HepG2 Assay for human Nuclear Factor Kappa B (NF-kB) (AID 2282991). The note with it: HepG2 Attagene cis-factorial NF-kB reporter mRNA; actives raise or lower the signal. The essentials: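 Readout is reporter transcript level, gain or loss versus DMSO, measured 24 h post-dose via RT-PCR, fluorescent labelling and capillary electrophoresis. Human HepG2 liver cells carried transiently transfected CIS reporter constructs reflecting endogenous factors.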

Assay [8] is described as follows: BSK_3C_TissueFactor: BioMAP Diversity Plus: 3C Assay for Tissue Factor Biomarker Activity (AID 2282997). The note with it: BioMAP 3C HUVEC, tissue factor biomarker readout; actives raise or lower the signal. The essentials:
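Cells used were primary human umbilical vein endothelial cells. They were dosed with chemical, and after 24 h Tissue Factor was quantified by ELISA. Curves were fitted bidirectionally with DMSO as baseline.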

A short description of assay [9]: BSK_3C_uPAR: BioMAP Diversity Plus: 3C Assay for Urokinase-type plasminogen activator receptor (uPAR) Biomarker Activity (AID 2282998). The note with it: BioMAP 3C HUVEC, uPAR biomarker ELISA; actives raise or lower the signal. The procedure, abridged:
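ELISA readout of uPAR on human vascular endothelium (umbilical vein primary cells), taken 24 h after chemical dosing. Increases and decreases are both fitted relative to DMSO vehicle.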
(An ELISA detects its analyte on a solid surface through an enzyme-linked reagent.)

A short description of assay [10]: BSK_3C_VCAM1: BioMAP Diversity Plus: 3C Assay for Vascular cell adhesion molecule 1 (VCAM1) Biomarker Activity (AID 2282999). To be noted: BioMAP 3C HUVEC, VCAM1 ELISA, cytokine-stimulated; actives raise or lower the signal. The procedure, abridged: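 HUVEC primary cells, 24 h compound exposure; VCAM-1 by ELISA; gain/loss of signal fitted bidirectionally vs DMSO baseline.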

Activity calls are given as the source filed them. How the source made its calls: active means hit-call score of the fitted dose curve at least 0.9, where 1 is the maximum; inactive means score below 0.9.

As usually defined, the AC50 is the concentration giving half of the maximal activity seen.

Sequence of Cellular tumor antigen p53 (Homo sapiens) (P04637 whole entry, looked up, the tested form may be a part): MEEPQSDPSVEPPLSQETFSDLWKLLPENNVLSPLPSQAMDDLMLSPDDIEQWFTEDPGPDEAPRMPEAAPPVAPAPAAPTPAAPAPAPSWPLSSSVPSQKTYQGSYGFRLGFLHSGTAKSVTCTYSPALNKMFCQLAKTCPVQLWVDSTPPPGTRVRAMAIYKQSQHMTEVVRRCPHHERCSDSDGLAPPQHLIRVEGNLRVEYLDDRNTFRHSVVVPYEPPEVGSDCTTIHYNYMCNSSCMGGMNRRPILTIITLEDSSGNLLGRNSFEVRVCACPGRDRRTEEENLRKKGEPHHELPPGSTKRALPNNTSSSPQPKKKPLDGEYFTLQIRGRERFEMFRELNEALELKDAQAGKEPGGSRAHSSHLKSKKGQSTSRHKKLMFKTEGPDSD
Sequence of Nuclear respiratory factor 1 (Homo sapiens) (Q16656 whole entry, looked up): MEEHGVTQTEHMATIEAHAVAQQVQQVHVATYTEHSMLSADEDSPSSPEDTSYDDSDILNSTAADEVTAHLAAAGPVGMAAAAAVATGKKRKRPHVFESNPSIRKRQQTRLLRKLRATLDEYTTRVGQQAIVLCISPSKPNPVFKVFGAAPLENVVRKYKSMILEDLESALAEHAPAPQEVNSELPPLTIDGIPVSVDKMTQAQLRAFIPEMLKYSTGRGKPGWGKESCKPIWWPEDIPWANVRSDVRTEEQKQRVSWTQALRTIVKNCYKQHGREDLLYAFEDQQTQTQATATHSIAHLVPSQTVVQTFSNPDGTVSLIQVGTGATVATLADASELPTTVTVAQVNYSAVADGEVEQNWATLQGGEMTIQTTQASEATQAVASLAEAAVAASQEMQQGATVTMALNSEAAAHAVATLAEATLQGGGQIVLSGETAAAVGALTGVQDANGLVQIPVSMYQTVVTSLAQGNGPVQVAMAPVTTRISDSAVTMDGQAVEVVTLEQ

On to `CC(=O)C(C)C`, for which the outcome in assay [1], in assay [2], in assay [3], in [4], in [5] and in [6] was inactive.
For `C=CC(=O)OCCCCCCCCCC`, the call in assay [1], in assay [2], in assay [3], in assay [7], in assay [5] and in assay [6] was inactive.
For the compound `[Cl][Sc]([Cl])[Cl]`, the compound was classed as inactive in assay [1], in [2], in [3], in assay [7], in assay [5] and in assay [6].
As to `COC(=O)CC(C)CCC=C(C)C` (configuration not stated), the compound was called inactive in [1], in assay [2], in [3], in assay [4], in assay [5] and in assay [6].
As for `CC1CCC(=O)C1=O` (configuration not stated), the compound was called inactive in [1], in assay [2], in [3], in [4] and in assay [5].
Regarding `Oc1ccccc1Cc1ccccc1O`, the compound was called inactive in assay [1], in assay [2], in assay [3], in assay [7], in assay [8] and in assay [9]. Besides, the outcome in assay [10] was inactive. Besides, in assay [6], the concentration at half-maximal activity (AC50) is 100 µM (active).
On to `CC12CCC(CC1)C(C)(C)O2`, for which the outcome in assay [1], in assay [2], in assay [3], in [4], in assay [5] and in assay [6] was inactive.
`CCCCc1ccc(Cl)cc1`: the outcome in assay [1], in [2], in [3], in assay [4] and in [6] was inactive.
For the compound `O=C(O)c1cc(O)c2ccccc2c1O`, the call in assay [1], in assay [2], in assay [5] and in assay [6] was inactive. The AC50 is 43.6 µM (active) in assay [3] and 7.34 µM (active) in [4].
On to `CC1=CC=C(C(C)C)CC1`, for which the result in [1], in assay [2], in assay [3], in [5], in assay [6] and in assay [8] was inactive. In addition, the outcome in [9] and in assay [10] was inactive. Also, the AC50 in [4] is 152 µM (active).
For `O=C(OCCc1ccccc1)c1ccccc1`, the compound was called inactive in assay [1], in assay [2], in assay [3], in assay [5] and in [6].
Turning to `CC1OC(=O)C(C)OC1=O` (configuration not stated), the compound was classed as inactive in assay [1], in assay [2], in [3], in assay [5] and in assay [6].
Consider `CCCCCCCCCCCC(C)=O`, for which the AC50 in assay [1] was 158 µM (active); in assay [6], 147 µM (active); in [8] it was 25.4 µM (active); in [9] it was 34.5 µM (active); in [10], 29.8 µM (active). The compound was called inactive in assay [2], in assay [3] and in assay [5].
For the compound `CC(C)c1cc(C(C)C)cc(C(C)C)c1`, the AC50 was 174 µM (active) in [1], 151 µM (active) in assay [2], 161 µM (active) in assay [3] and 66.3 µM (active) in assay [4]. Moreover, the compound was called inactive in assay [5] and in [6].
Consider `CC(=O)CCC1=C(C)CCCC1(C)C`, for which the call in assay [1], in assay [2], in assay [7] and in [5] was inactive. For the same compound, in assay [4], the AC50 is 49.1 µM (active).
Take `C=C(C)C1CC=C(C)CC1` (configuration not stated): the compound was classed as inactive in assay [1], in assay [2], in assay [3], in [5] and in assay [6].
In the case of `C=CC(=O)OCCCCCCOC(=O)C=C`, the result in [1], in assay [2] and in assay [3] was inactive. For the same compound, the AC50 is 174 µM (active) in assay [6], 3.97 µM (active) in assay [8], 20 µM (active) in assay [9] and 10.4 µM (active) in assay [10].
Take `C=CC(=O)NCOCCCC`: the outcome in assay [1], in assay [2], in assay [3], in assay [5], in [8] and in assay [9] was inactive. In addition, the result in [10] was inactive. In addition, in assay [4], the concentration at half-maximal activity (AC50) is 66.5 µM (active).
In the case of `CCOC(=O)C1=NOC(c2ccccc2)(c2ccccc2)C1`, the call in [1], in [2], in assay [3], in assay [5], in [6] and in [8] was inactive. In addition, the outcome in [9] and in assay [10] was inactive. In addition, the AC50 in assay [4] is 65.1 µM (active).
Consider `O=C(Oc1ccccc1)c1ccccc1C(=O)Oc1ccccc1`, for which the outcome in [1], in assay [2], in assay [3], in assay [5], in assay [6] and in assay [8] was inactive. The outcome in assay [9] and in [10] was inactive. Further, the AC50 in assay [4] was 30.7 µM (active).
For the compound `CC(CC=O)CC(C)(C)C` (configuration not stated), the result in assay [1], in [2], in [3], in assay [4], in assay [5] and in assay [6] was inactive.
For `O=C(O)C1CCC(C(=O)O)CC1` (configuration not stated), the result in [1], in assay [2], in assay [3], in assay [4] and in assay [6] was inactive.
With `Nc1cccc(N)n1`, the compound was called inactive in assay [1], in assay [2], in assay [3], in assay [4], in assay [5] and in assay [8]. The outcome in [9] and in assay [10] was inactive.
Consider `O=C1CCCCCCCCCCC1`, for which the compound was called inactive in [1], in assay [2], in assay [3], in [5], in assay [6] and in assay [8]. The outcome in [9] and in assay [10] was inactive.
For the compound `COc1cc(C)ccc1O`, the call in [1], in assay [2], in [3], in assay [5] and in assay [6] was inactive. Further, the AC50 in assay [4] is 17.4 µM (active).
With `Cc1ccc([N+](=O)[O-])cc1N`, the compound was classed as inactive in assay [1], in [2], in assay [3], in [4], in [5] and in assay [6]. Moreover, the result in [8], in [9] and in assay [10] was inactive.
For the compound `O=C(OCc1ccccc1)c1ccc(O)cc1`, the compound was classed as inactive in [1], in assay [2], in assay [3] and in [6]. In addition, the AC50 in assay [4] was 64.4 µM (active).
As to `C=CC(=O)OCC(C)OCC(C)OCC(C)OC(=O)C=C` (configuration not stated), the result in [1], in assay [2] and in assay [3] was inactive. Further, the AC50 in assay [4] is 25.6 µM (active); in assay [5] it was 29.5 µM (active); in assay [6] it was 145 µM (active); in assay [8], 11.6 µM (active); in assay [9], 24.6 µM (active); in assay [10], 12.1 µM (active).
For `C=C[C@@]1(C)CC(=O)[C@]2(O)[C@@]3(C)[C@@H](O)CCC(C)(C)[C@@H]3[C@H](O)[C@H](OC(C)=O)[C@@]2(C)O1`, the outcome in assay [1], in assay [2] and in [3] was inactive. The figures for the AC50 in assay [4] and in [6] were 2.95 µM (active) and 0.983 µM (active), respectively.
As for `CCCCC(=O)O`, the call in assay [1], in [2], in assay [3], in assay [4], in [5] and in [6] was inactive.
